Records with an inconclusive call do not appear. Active and inactive are the calls of the source. Calls follow the shape of the dose curve; as a rule, active = well fitted cell-killing curve with a large enough effect; inconclusive = small, poorly fitted or top-dose-only effect; inactive = flat fitted curve, though single readings scatter.

Test [1] can be described thus: Cell Viability - LYMP2-011 (AID 969). Also: nearly all actives have a fitted effect of over 60% in size. Also: potency is read from the fitted curve at half-maximal effect. In a few lines: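 2500 cells/well in complete medium, compound-treated 24 h at 37 C. Viability read as intracellular ATP by CellTiter-Glo luminescence after 30 min at room temperature. AC50 from Hill fits of qHTS concentration-response data.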
A short description of test [2]: Cell Viability - LYMP2-013 (AID 970). Also: nearly all actives have a fitted effect of over 55% in size. Also: potency is read from the fitted curve at half-maximal effect. In a few lines:
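Human lymphoblastoid LYMP2-013 cells, 2500/well, treated 24 h at 37 C in complete medium; viability as intracellular ATP by CellTiter-Glo luminescence after 30 min. AC50 from Hill fits of qHTS concentration-response.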

Test [3] in a line: Cell Viability - LYMP2-015 (AID 971). Also: nearly all actives have a fitted effect of over 55% in size. In a few lines:
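LYMP2-015 human lymphoblastoid cells (2500/well) in complete medium, compound-treated 24 h at 37 C; viability read as cellular ATP by CellTiter-Glo luminescence after 30 min at room temperature. AC50 from Hill-equation fits of qHTS concentration-response data.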

Test [4] can be described thus: Cell Viability - LYMP2-017 (AID 972). Also: nearly all actives have a fitted effect of over 55% in size. Also: potency is read from the fitted curve at half-maximal effect. A digest of the protocol: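 LYMP2-017 human lymphoblastoid cells (2500/well) settled 5 hr at 37 C, then exposed to compound 24 hr at 37 C in complete medium. Viability taken as intracellular ATP by CellTiter-Glo luminescence after 30 min at RT; AC50 from Hill fits.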
A short description of test [5]: Cell Viability - LYMP2-019 (AID 973). Also: nearly all actives have a fitted effect of over 55% in size. In a few lines:
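Human lymphoblastoid LYMP2-019 cells (2500/well) preincubated 5 h at 37 C, then treated 24 h at 37 C in complete medium. Viability by CellTiter-Glo ATP luminescence after 30 min at room temperature; AC50 from Hill fits.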

Test [6] is described as follows: Cell Viability - LYMP2-021 (AID 974). Also: potency is read from the fitted curve at half-maximal effect. A digest of the protocol:
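Human lymphoblastoid LYMP2-021 cells, 2500/well in complete medium, treated 24 hours at 37 C. Intracellular ATP by CellTiter-Glo luminescence (30 min, RT); AC50 from Hill fits of concentration-response.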

The nature of test [7]: Cell Viability - LYMP2-023 (AID 975). Also: nearly all actives have a fitted effect of over 55% in size. Also: potency is read from the fitted curve at half-maximal effect. In a few lines: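 LYMP2-023 human lymphoblastoid cells, 2500/well, preincubated 5 hr at 37 C, then compound-treated 24 hr at 37 C in complete medium. CellTiter-Glo luminescence (ATP) after 30 min at room temperature; AC50 from Hill-equation fits; tetraoctylammonium bromide positive control.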
Test [8] is described as follows: Cell Viability - LYMP2-002 (AID 977). Also: series mostly up to about 92 µM. A digest of the protocol:
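Luminescent ATP readout (CellTiter-Glo, 30 min room temperature) after 24 h compound exposure at 37 C of a human lymphoblastoid line, 2500 cells/well. AC50 values derived by standard Hill fitting of qHTS concentration-response data.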

A short description of test [9]: Cell Viability - LYMP2-006 (AID 978). Also: series mostly up to about 92 µM; nearly all actives have a fitted effect of over 60% in size. A digest of the protocol:
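Concentration-dependent loss of intracellular ATP in a human lymphoblastoid line after 24 hr treatment at 37 C was measured by CellTiter-Glo luminescence, with AC50 values obtained from standard Hill-equation modelling.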

Test [10] in a line: Cell Viability - LYMP2-025 (AID 976). Also: series mostly up to about 92 µM. A digest of the protocol:
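Human lymphoblastoid LYMP2-025 cells, 2500/well, exposed 24 h at 37 C in complete medium in 1536-well qHTS. Viability as cellular ATP by CellTiter-Glo luminescence; AC50 from Hill fits of concentration-response data.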

`CC12CCC(CC1)C(C)(C)O2`: the Potency entry in [1], in test [2], in test [4], in [6] and in test [7] was “inactive” each time. The result in test [3], in test [5], in test [8] and in test [9] was inactive.
As to `CC1(C)[C@@H]2CC[C@@]1(C)C(=O)C2`, the Potency result in [1], in test [2], in test [4], in test [6] and in [7] was “inactive” throughout. The call in test [3], in test [5], in [10], in [8] and in [9] was inactive.
Take `NC(=O)N/N=C/c1ccc([N+](=O)[O-])o1`: the Potency result in test [2] and in [6] was “inactive” in each case.
Take `Nc1ccc(S(=O)(=O)Nc2nccs2)cc1`: the Potency entry in test [1], in test [2], in [4], in test [6] and in test [7] was “inactive” throughout. Further, the result in [3], in test [10], in [8] and in [9] was inactive.
Regarding `[Cl][In]([Cl])[Cl]`, the Potency entry in test [1], in test [2], in test [4], in test [6] and in test [7] was “inactive” each time. The molecule was classed as inactive in test [3], in test [5], in [10], in [8] and in test [9].
Take `Cc1c(O)cccc1C(=O)N[C@@H](CSc1ccccc1)[C@H](O)CN1C[C@H]2CCCC[C@H]2C[C@H]1C(=O)NC(C)(C)C`: the Potency in [1], in [2], in [4], in test [6] and in test [7] was 50.1 µM (active) in each case.
As to `NCCNCCNCCNCCN`, the Potency entry in test [1], in [2], in [4], in test [6] and in test [7] was “inactive” in each case. The result in [3], in [5], in test [10], in [8] and in test [9] was inactive.
As for `O=C1c2c(O)cccc2Cc2cccc(O)c21`, the Potency result in test [1], in test [2], in [4], in test [6] and in [7] was “inactive” each time. The outcome in [3], in test [5], in test [10], in [8] and in [9] was inactive.
Turning to `CCCCOC(=O)c1ccc(O)cc1`, the Potency entry in [1], in test [2], in test [4], in test [6] and in test [7] was “inactive” throughout. Moreover, the result in test [3], in [5], in test [10], in test [8] and in test [9] was inactive.
As to `CCCCCCCCCCCCOS(=O)(=O)O`, the Potency entry in [1], in [2], in [4], in test [6] and in test [7] was “inactive” throughout. The molecule was classed as inactive in [3], in test [5], in [10], in test [8] and in test [9].
Consider `CN(C)CCC=C1c2ccccc2CCc2ccccc21`, for which, in test [10], the call was inactive.
As for `Cc1cc2nc3c(=O)[nH]c(=O)nc-3n(C[C@H](O)[C@H](O)[C@H](O)CO)c2cc1C`, the Potency result in [1], in test [2], in test [4], in test [6] and in [7] was “inactive” in each case. In addition, the molecule was classed as inactive in test [3], in test [5], in test [10], in [8] and in test [9].
Regarding `NC(=O)c1ncn([C@@H]2O[C@H](CO)[C@@H](O)[C@H]2O)n1`, the Potency entry in [1], in test [2], in [4], in test [6] and in [7] was “inactive” in each case. The molecule was called inactive in [3], in test [10] and in test [8].
Regarding `Cc1cc(CC(=O)O)n(C)c1C(=O)c1ccc(Cl)cc1`, the Potency result in [1], in test [2], in test [4], in test [6] and in test [7] was “inactive” each time. Also, the result in [3], in [5], in [10], in test [8] and in [9] was inactive.
In the case of `COc1ccccc1O`, the Potency result in test [1], in test [2], in test [4], in test [6] and in test [7] was “inactive” throughout. Also, the result in [3], in test [5], in test [10], in test [8] and in test [9] was inactive.
Regarding `NCCNCCNCCN`, the Potency result in test [1], in [2], in test [4], in test [6] and in test [7] was “inactive” each time. The molecule was classed as inactive in test [3], in test [5], in [10] and in [8].
On to `Oc1cccc(O)c1`, for which the Potency result in [1], in test [2], in test [4], in [6] and in test [7] was “inactive” in each case. Further, the molecule was called inactive in test [3], in test [5], in test [10], in test [8] and in test [9].
In the case of `C[C@]12C[C@H](O)[C@H]3[C@@H](CCC4=CC(=O)CC[C@@]43C)[C@@H]1CC[C@@H]2C(=O)CO`, the Potency result in test [1], in test [2], in test [4], in test [6] and in test [7] was “inactive” throughout. Further, the molecule was called inactive in test [3], in test [5], in [10], in test [8] and in test [9].
Consider `O=C1O[C@H]([C@@H](O)CO)C(O)=C1O`, for which the Potency result in test [1], in [2], in [6] and in test [7] was “inactive” throughout. Moreover, the outcome in test [3], in test [5], in test [10], in [8] and in [9] was inactive.
For the molecule `COC(=O)C1=C(C)NC(C)=C(C(=O)OC)C1c1ccccc1[N+](=O)[O-]`, in [10], the molecule was called inactive.

The values are drawn from PubChem BioAssay (NCATS).
